The values that follow come from PMC7862700, “An all-to-all approach to the identification of sequence-specific readers for epigenetic DNA modifications on cytosine”.

Experiment in all cases: DAPPL (digital affinity profiling via proximity ligation, sequencing); 10 mM Tris-HCl pH 7.5, 50 mM NaCl, 1 mM DTT, 4% glycerol, room temperature, 30 min; GST-TFs on glutathione beads, 16-mer random dsDNA library, 0.1% formaldehyde crosslink after washing; high values mean tight binding
What all share (conditions): protein: recombinant; tags: N-terminal GST; dsDNA, one strand shown

In test [1] the target is T1, ETV2 (Homo sapiens, UniProt O00321 1-342).
T1 sequence: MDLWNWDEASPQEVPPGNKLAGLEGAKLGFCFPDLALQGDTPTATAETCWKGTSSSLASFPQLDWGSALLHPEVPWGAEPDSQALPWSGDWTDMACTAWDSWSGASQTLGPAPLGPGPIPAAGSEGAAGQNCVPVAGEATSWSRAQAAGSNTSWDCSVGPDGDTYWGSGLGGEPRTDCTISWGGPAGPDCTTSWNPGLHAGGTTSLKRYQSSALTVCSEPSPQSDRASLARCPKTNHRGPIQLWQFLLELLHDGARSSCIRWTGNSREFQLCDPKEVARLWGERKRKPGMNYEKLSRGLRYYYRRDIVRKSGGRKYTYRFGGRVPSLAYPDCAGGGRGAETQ
The method in brief:
(§1)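 GST fusions of human transcription factors were expressed in yeast and captured with glutathione beads. Once given DNA barcodes and pooled alongside a tag-only sample, they were incubated for 30 min at room temperature with 200 nmole of a random double-stranded 16-mer DNA library in Tris/NaCl/DTT/glycerol buffer, then washed, crosslinked (0.1% formaldehyde), proximity-ligated, PCR-amplified and sequenced on an Illumina NextSeq500. The binding signal of each hexamer is its read frequency for a factor divided by its frequency for the tag-only sample.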

The target in test [2] is T2, ELF3 (Homo sapiens, UniProt P78545 1-371).
T2 sequence: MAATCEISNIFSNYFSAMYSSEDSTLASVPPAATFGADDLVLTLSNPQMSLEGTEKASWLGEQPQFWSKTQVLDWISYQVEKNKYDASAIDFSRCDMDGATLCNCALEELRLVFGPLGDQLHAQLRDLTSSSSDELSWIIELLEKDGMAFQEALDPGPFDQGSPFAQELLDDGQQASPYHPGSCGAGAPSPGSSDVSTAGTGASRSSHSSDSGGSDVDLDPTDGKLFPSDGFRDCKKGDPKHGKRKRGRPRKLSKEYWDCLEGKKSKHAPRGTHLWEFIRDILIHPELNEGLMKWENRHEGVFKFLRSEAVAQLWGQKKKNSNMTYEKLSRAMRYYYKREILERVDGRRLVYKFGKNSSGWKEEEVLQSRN
The method in brief:
as §1

Test [3] addresses ETV1 (Homo sapiens, UniProt P50549 1-477). The method in brief: as §1
For test [4], the target named is T3, ERF (Homo sapiens, UniProt P50548 1-548).
T3 sequence: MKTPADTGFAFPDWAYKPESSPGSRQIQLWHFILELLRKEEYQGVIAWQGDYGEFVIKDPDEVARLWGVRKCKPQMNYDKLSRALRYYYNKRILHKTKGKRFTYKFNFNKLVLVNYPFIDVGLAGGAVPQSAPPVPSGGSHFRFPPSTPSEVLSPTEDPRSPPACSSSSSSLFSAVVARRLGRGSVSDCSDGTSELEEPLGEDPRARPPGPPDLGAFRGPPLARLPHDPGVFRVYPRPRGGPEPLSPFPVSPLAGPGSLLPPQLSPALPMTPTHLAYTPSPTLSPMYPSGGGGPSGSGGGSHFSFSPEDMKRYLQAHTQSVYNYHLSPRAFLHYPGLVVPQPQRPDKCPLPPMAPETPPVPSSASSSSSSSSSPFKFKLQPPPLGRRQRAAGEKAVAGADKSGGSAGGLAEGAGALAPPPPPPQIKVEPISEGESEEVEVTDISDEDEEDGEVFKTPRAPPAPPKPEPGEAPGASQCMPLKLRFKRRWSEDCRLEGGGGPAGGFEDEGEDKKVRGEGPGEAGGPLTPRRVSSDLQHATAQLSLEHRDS
A digest of the protocol:
as §1

Test [5] concerns the target T4, ETV3L (Homo sapiens, UniProt Q6ZN32 1-361).
T4 sequence: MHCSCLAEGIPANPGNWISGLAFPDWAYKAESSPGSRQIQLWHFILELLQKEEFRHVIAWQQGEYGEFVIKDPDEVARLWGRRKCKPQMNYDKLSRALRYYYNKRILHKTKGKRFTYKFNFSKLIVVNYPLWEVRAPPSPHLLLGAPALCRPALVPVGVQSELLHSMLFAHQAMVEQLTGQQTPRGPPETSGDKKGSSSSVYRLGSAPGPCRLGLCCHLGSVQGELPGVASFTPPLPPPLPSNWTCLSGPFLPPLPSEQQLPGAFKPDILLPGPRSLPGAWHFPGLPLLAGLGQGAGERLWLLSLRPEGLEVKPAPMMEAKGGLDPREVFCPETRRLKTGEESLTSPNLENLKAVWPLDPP
A digest of the protocol: as §1

Test [6] has as its target T5, ETS2 (Homo sapiens, UniProt P15036 1-469).
T5 sequence: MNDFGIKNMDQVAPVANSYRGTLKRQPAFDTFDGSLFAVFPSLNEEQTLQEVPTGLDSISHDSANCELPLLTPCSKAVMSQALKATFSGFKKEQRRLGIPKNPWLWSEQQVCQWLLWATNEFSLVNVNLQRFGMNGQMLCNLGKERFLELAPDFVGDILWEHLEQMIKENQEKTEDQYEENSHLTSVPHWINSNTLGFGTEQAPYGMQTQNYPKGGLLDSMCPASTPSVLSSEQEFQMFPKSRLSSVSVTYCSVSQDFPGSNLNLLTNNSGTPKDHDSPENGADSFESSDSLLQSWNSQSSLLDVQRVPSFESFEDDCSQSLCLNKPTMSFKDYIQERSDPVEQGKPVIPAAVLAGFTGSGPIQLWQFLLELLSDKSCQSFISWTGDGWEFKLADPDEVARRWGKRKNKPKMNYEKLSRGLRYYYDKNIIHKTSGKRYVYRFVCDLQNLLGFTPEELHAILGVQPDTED
A digest of the protocol:
as §1

Test [7] concerns the target T6, SPDEF (Homo sapiens, UniProt O95238 1-335).
T6 sequence: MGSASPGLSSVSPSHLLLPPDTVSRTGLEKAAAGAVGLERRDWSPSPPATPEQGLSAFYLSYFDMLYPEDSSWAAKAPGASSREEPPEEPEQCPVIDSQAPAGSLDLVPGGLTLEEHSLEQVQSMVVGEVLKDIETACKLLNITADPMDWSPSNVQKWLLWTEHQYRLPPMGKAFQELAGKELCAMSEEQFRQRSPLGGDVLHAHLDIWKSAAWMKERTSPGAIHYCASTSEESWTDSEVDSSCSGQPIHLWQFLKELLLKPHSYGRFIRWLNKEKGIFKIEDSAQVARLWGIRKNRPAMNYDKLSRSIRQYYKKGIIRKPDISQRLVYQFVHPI
A digest of the protocol:
as §1

For test [8], the target named is T7, ETV7 (Homo sapiens, UniProt Q9Y603 1-341).
T7 sequence: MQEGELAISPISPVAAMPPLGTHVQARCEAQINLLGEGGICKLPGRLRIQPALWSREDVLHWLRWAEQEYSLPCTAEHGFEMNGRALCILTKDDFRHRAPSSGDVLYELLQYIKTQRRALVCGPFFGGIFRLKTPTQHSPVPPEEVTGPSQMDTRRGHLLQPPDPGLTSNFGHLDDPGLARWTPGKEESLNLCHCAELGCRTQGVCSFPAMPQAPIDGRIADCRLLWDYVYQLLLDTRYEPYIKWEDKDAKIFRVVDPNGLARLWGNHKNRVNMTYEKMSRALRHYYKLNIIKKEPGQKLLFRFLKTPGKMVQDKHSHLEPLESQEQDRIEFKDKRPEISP
A digest of the protocol:
as §1

In test [9] the target is T8, ETV3 (Homo sapiens, UniProt P41162-2 1-143).
T8 sequence: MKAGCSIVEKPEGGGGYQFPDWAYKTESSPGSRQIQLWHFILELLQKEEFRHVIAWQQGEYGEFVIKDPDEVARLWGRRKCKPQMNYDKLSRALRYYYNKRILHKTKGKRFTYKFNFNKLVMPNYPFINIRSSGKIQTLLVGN
The method in brief:
as §1

Test [10] deals with ETV6 (Homo sapiens, UniProt P41212 1-452). The method in brief:
as §1

Sequence of ETV1 (P50549 whole entry): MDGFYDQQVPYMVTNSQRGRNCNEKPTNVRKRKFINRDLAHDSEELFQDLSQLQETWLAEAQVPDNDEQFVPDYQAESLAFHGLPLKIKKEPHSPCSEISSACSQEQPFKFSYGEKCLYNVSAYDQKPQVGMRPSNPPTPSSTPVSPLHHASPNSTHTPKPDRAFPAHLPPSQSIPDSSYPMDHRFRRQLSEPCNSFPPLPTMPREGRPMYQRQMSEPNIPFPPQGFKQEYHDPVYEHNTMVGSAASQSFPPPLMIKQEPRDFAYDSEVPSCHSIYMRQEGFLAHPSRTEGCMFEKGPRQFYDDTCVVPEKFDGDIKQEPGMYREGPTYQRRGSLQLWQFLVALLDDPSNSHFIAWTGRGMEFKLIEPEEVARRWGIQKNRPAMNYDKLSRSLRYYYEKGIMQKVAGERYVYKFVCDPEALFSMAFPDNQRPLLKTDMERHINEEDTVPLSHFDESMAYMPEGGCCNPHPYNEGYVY
Sequence of ETV6 (P41212 whole entry): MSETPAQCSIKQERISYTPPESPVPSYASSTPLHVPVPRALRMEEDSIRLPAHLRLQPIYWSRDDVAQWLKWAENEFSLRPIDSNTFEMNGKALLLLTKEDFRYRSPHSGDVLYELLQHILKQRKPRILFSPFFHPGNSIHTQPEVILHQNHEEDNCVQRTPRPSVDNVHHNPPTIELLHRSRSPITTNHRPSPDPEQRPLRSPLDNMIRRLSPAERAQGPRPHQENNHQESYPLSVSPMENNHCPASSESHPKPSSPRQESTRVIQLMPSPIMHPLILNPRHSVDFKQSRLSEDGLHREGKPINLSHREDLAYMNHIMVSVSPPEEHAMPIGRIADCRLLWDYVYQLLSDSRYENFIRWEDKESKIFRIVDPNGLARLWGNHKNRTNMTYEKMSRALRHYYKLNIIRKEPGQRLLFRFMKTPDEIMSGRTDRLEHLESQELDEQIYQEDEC

In the case of TCATGT, the binding signal in test [1] is 1.15 fold enrichment (6-mer frequency, TF over GST control); in test [2], 1.04 fold enrichment (6-mer frequency, TF over GST control); in [3], 1.27 fold enrichment (6-mer frequency, TF over GST control); in test [4], 1.13 fold enrichment (6-mer frequency, TF over GST control); in [5], 1.15 fold enrichment (6-mer frequency, TF over GST control); in test [6], 1.11 fold enrichment (6-mer frequency, TF over GST control). Further, the binding signal in [7] is 1.12 fold enrichment (6-mer frequency, TF over GST control); in [8], 1.15 fold enrichment (6-mer frequency, TF over GST control); in test [9] it was 1.14 fold enrichment (6-mer frequency, TF over GST control); in test [10], 1.08 fold enrichment (6-mer frequency, TF over GST control).
